A selection: hits, their analogues and other compounds. The true share with any hit is near 4.6%.
tim10-1 inh: inhibits growth of tim10-1 mutant yeast. S. cerevisiae tim10-1 ts strain growth, BacTiter-Glo, 24 h. inhibition, % at 20 µM. 2.2% of 330,000 active;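 active = inhibition of at least 40%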;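 note: mutant grown at 25 °C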
SKKanGAS inh: SKKanGAS growth inhibition; inhibition, % at 7.5 µM; S. pyogenes SKKanGAS, kanamycin growth, BacTiter-Glo, 6 h; 1.3% of 300,000 active;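 active = mean replicate score, as percent of positive control median, at least 50; inconclusive = mean below 50 but one replicate at or above 50; inactive = mean and every replicate below 50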;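 note: strain carries kanamycin resistance gene driven by streptokinase promoter and grows in 40 µg/ml kanamycin; loss of luminescence reflects streptokinase promoter inhibition or plain growth inhibition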
PfHsp90 set2: growth inhibition of yeast expressing Plasmodium Hsp90. S. cerevisiae expressing PfHsp90, BacTiter-Glo ATP, 48 h; yeast lacking PDR1 and PDR3 efflux regulators. inhibition, % at 9.4 µM. 0.32% of 310,000 active. AID 504621;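 active = every replicate shows inhibition above about 80%, whatever the replicate mean, limit read from the data; inconclusive = mean inhibition reaches the set limit but some replicate falls short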
V-ATPase pH: alters yeast V-ATPase proton transport. response, % at 10 µM. 0.37% of 350,000 active. S. cerevisiae, pHLuorin cytosolic pH fluorescence; in the data active = response mostly above about 7.3%, no sharp cut-off; inactive = mostly below about 5.4%; note: actives read high
TIM10 inh: inhibits growth of TIM10 yeast strain; S. cerevisiae TIM10 strain growth, BacTiter-Glo luminescence, 24 h; inhibition, % at 10 µM; 1.4% of 330,000 active;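 active = inhibition of 40% or more at the single tested concentration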;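 note: wild-type TIM10 isogenic control strain grown at permissive 25 °C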
tim23-1 inh: tim23-1 yeast growth inhibition; S. cerevisiae tim23-1 growth, BacTiter-Glo luminescence, 24 h; 1.3% of 330,000 active; inhibition, % at 20 µM; AID 463212;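 active = growth inhibition of the mutant yeast at or above 50%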;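 note: temperature-sensitive mutant grown at 25 °C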
Numbers stand for hits; - = inactive; ? = inconclusive; . = not tested or not shown.

SMILES	tim10-1 inh	SKKanGAS inh	PfHsp90 set2	V-ATPase pH	TIM10 inh	tim23-1 inh
CCCCCCN1CC(O)=C(c2nc3ccccc3[nH]2)C1=N	-	-	-	13.2	-	-
O=C(Nc1ccccc1)Nc1cc(OCC(F)(F)F)cc(OCC(F)(F)F)c1	.	52	-	-	.	.
COc1ccc(C(=O)O/N=C(\C)c2ccccc2)cc1	-	-	-	-	-	-
CCCOc1ccc(NC(=O)C2CC(=O)N(C)C(=Nc3cccc(OC)c3)S2)cc1 (stereo not drawn)	-	-	-	-	-	-
Cc1cc2nccc(-c3ccc(OCCCF)cc3)n2n1	-	-	-	-	-	-
O=C(c1cc(-c2ccccc2)nc2ccccc12)N1CCN(c2ccccc2O)CC1	-	67	-	-	-	-
CC1(C)CC[C@]2(C(=O)O)CC[C@]3(C)C(=CC[C@@H]4[C@@]5(C)CC[C@H](O[C@@H]6O[C@H](C(=O)O)[C@@H](O)[C@H](O[C@@H]7OC[C@H](O)[C@H](O)[C@H]7O)[C@H]6O)C(C)(C)[C@@H]5CC[C@]43C)[C@@H]2C1	-	.	108	-	-	-
CCCCCCn1c(=O)c(C(=O)N/N=C/c2cccc(F)c2)c(O)c2ccccc21	-	63	-	-	-	-
CC(OC(=O)/C=C/c1ccccc1)C(=O)N1CCc2ccccc21 (stereo not drawn)	-	-	-	-	-	-
Nc1c(-c2ccccc2)c(CSc2nc3ccccc3[nH]2)nn1-c1cccc(Cl)c1	-	103.0	-	-	-	-
Cc1nn(CC(=O)NC2C(=O)N3C(C(=O)O)=C(CSc4nnnn4C)CSC23)cc1Br (stereo not drawn)	-	109	-	-	-	-
c1ccc(-c2noc(C3CCC3)n2)nc1	-	-	.	-	-	-
Cn1c2ccccc2c2ccc3c(c21)C(=O)C=CC3=O	.	.	124	-	.	.
CC(Oc1cccc(Cl)c1)C(=O)N1CCCN(C)CC1 (stereo not drawn)	-	-	-	-	-	-
COc1ccccc1-n1c(SCC(=O)Nc2ccc(C)cc2)nc(O)cc1=O	-	63.4	-	-	-	-
CC(=O)NC[C@H]1CN(c2ccc(N3CCOCC3)c(F)c2)C(=O)O1	-	107	.	.	-	-
Brc1cc2c(cc1C1Nc3ccccc3C3C=CCC31)OCO2 (stereo not drawn)	-	64	-	-	-	-
CC1(C)c2ccccc2-n2c1cc1oc(=O)cc(O)c1c2=O	-	96	-	-	-	-
Cc1nc2c(-c3ccc(Cl)cc3)c(C)[nH]n2c(=O)c1Cc1ccccc1	-	99	-	-	-	-
O=C1NN(c2ccccc2)C(=O)/C1=C/c1ccc(Sc2cccc3ccccc23)o1	-	50	-	-	-	-
O=C1[C@@H]2C(c3cccnc3)=NO[C@@H]2C(=O)N1c1ccc(Br)cc1	-	-	94	-	-	-
COc1cccc(-c2noc(CCCC(=O)Nc3ccc(C(N)=O)cc3)n2)c1	-	-	-	17	-	-
COC(=O)c1cn(Cc2ccccn2)c(=O)c2ccccc12	-	-	-	-	-	-
CCC(C)NS(=O)(=O)c1ccc(NC(=O)c2cccs2)cc1 (stereo not drawn)	-	-	-	-	-	-
CCCCCCCCCCCCC(=O)CCCCC(=O)O	-	-	-	-	-	-
SMILES	tim10-1 inh	SKKanGAS inh	PfHsp90 set2	V-ATPase pH	TIM10 inh	tim23-1 inh
Cc1ccc(S(=O)(=O)N2CC(O)C2)cc1	-	-	-	-	-	-
CCN(CC)C(=O)Cn1cc(SCC(=O)NC2CCCCC2)c2ccccc21	.	.	.	-	.	.
Cc1ccc(C(=O)NC(=S)NNC(=O)COc2ccc([N+](=O)[O-])cc2)cc1	-	82.0	-	-	-	-
O=C(NNC1=Nc2ccccc2SC1)c1ccc(Cl)cc1	-	90	-	-	-	-
CC(C)CCn1c(=O)c(C(=O)N/N=C/c2cccc(F)c2)c(O)c2ccccc21	-	81	-	-	-	-
CN(C)c1ccc(/C=C/c2c([N+](=O)[O-])c(=O)n(C)c(=O)n2C)cc1	-	52	-	-	-	-
COc1ccc(C(=O)NCC(=O)OCC(=O)N2N=C(c3ccc(Cl)cc3)CC2c2ccco2)cc1OC (stereo not drawn)	-	75.9	-	-	-	-
COc1ccc(-c2csc3ncnc(N4CCN(c5cccc(C)c5C)CC4)c23)cc1	-	-	-	-	-	-
CCc1cc(C(=O)N(C)CC(=O)Nc2c(Cl)cccc2Cl)sc1C	-	.	-	-	-	-
Cc1cc(S(=O)(=O)N2CCN(CC(=O)N(C)Cc3ccccc3)CC2)ccc1Br	-	.	.	-	-	-
CC(=O)Nc1cccc(C(=O)N/N=C/c2c[nH]c3ccccc23)c1	-	-	-	-	-	-
CC(C)c1ccc(N(C(=O)c2ccco2)C(C(=O)NC2CCCC2)c2ccncc2)cc1 (stereo not drawn)	-	-	-	13.7	-	-
Cn1c(=O)[nH]c(=O)c2c1nc(N1CCC(Cc3ccccc3)CC1)n2Cc1ccccc1	-	53	-	-	-	-
CCN(c1ccc(NC(=O)COC(=O)C(C)N=C2NS(=O)(=O)c3ccccc32)cc1)C(C)C (stereo not drawn)	-	.	.	-	-	-
COc1cccc(CN(C)C(=O)CN2C(=O)NC3(CCCc4ccccc43)C2=O)c1 (stereo not drawn)	-	.	.	-	-	-
N#Cc1c(-c2ccco2)cc(C2CC2)nc1N	-	-	-	-	-	-
CC1CCN(CCNC(=S)Nc2ccc(Cl)cc2)CC1	-	-	-	-	-	-
COc1ccc(/C=C2/CCC(CN3CCOCC3)C2=O)cc1 (stereo not drawn)	.	.	146	-	.	.
CCOc1ccccc1NC(=O)CCc1nnc2ccc(N3CCC4(CC3)OCCO4)nn12	-	-	-	-	-	-
O=C(COc1ccc([N+](=O)[O-])cc1)NNC(=S)NC(=O)c1ccc(Br)cc1	-	55.2	-	-	-	-
Cc1onc(-c2ccccc2)c1C(=O)Nc1ccc(S(=O)(=O)NC(C)(C)C)cc1	-	-	-	-	-	-
O=C(NNC1=NC2(CCCC2)Cc2ccccc21)c1ccncc1	-	-	-	-	-	-
COc1ccc(C(=O)N2CCCN(C)CC2)cc1S(=O)(=O)N(C)Cc1ccccc1	-	.	-	-	-	-
COc1ccc(C2=CC3=C(Br)C(=O)C(C)(OC(=O)c4cccs4)C(=O)C3=CO2)cc1 (stereo not drawn)	-	-	106.7	-	-	-
Cc1cc(/C=N/n2cnnc2)c(C)n1-c1ccc(OCc2ccc(Cl)cc2Cl)cc1	-	122	-	-	-	-
SMILES	tim10-1 inh	SKKanGAS inh	PfHsp90 set2	V-ATPase pH	TIM10 inh	tim23-1 inh
COc1ccc(N2CCN(C(=O)Cc3ccc(Cl)cc3)CC2)cc1	-	-	-	-	-	-
O=C1/C(=C\c2ccc(Cl)cc2)CCC1CNc1ccc(Cl)cc1 (stereo not drawn)	.	.	147	-	.	.
O=S(=O)(NCc1csc(-c2cccs2)n1)c1ccc(Cl)cc1	-	-	-	-	-	-
Cc1ccc(S(=O)(=O)Nc2cc(-c3ccccc3)nn2C)cc1Cl	-	-	-	-	-	-
O=C(COC(=O)CCC(=O)c1cccs1)Nc1cccc(F)c1	-	.	-	-	-	-
CCOc1cc(/C=N/Nc2cccc(C(=O)O)c2)ccc1OC(=O)c1ccccc1	-	50.1	-	-	-	-

From PubChem BioAssay
